In PubChem BioAssay (EPA / NIEHS) one finds outcome and AC50 data, which are given here for four compounds.

The term AC50 denotes the concentration at which the activity in the assay is half-maximal.

Calls of active or inactive are those of the source. How the source made its calls: active means hit-call score of the fitted dose curve at least 0.9, where 1 is the maximum; inactive means score below 0.9.

A short description of experiment [1]: ATG_GLI_CIS: Attagene CIS-FACTORIAL HepG2 Assay for human Zinc Finger Protein GLI1 (AID 2282945). The following applies: HepG2, Attagene cis-factorial reporter mRNA, GLI element; actives raise or lower the signal. In outline:
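Bidirectional curve fits relative to DMSO, using reporter mRNA levels from RT-PCR plus capillary electrophoresis. Cells were HepG2 transiently carrying cis-regulated reporter constructs, harvested 24 h after dosing.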

Experiment [2] addresses Bile acid receptor (Homo sapiens) (UniProt Q96RI1). The experiment in a line: ATG_IR1_CIS: Attagene CIS-FACTORIAL HepG2 Assay for human Nuclear Receptor Subfamily 1 Group H Member 4 (NR1H4), IR1 submotif (AID 2282946). The following applies: IR1 reporter transcription, actives raise or lower the signal. The procedure, abridged: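 HepG2 cells transiently transfected with multiplexed cis-element reporter units read endogenous transcription factor activity. After 24 h compound exposure, reporter mRNA was quantified by RT-PCR, fluorescent labelling, HpaI digestion and capillary electrophoresis; bidirectional fitting versus DMSO baseline.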

The nature of experiment [3]: ATG_ISRE_CIS: Attagene CIS-FACTORIAL HepG2 Assay for human Interferon Regulatory Factor 1 (IRF1) binding to an Interferon-Stimulated Response Element (ISRE) (AID 2282948). Particulars: HepG2 ISRE cis-reporter (Attagene), mRNA transcription readout; actives raise or lower the signal. The procedure, abridged: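 Endogenous transcription factor activity read as reporter transcript abundance via RT-PCR and capillary electrophoresis. HepG2 cells transiently transfected, 24 h chemical exposure. Gain or loss fitted against DMSO baseline.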

A short description of experiment [4]: ATG_M_32_CIS: Attagene CIS-FACTORIAL HepG2 Assay for M32 Transcription Factor (Internal Marker) (AID 2282949).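 Further: background control marker of the multiplexed CIS panel rather than a real target.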 Particulars: HepG2 Attagene cis-factorial M32 reporter, mRNA; actives raise or lower the signal. In outline: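 HepG2 transfectants (cis-regulated reporter transcription units) dosed 24 h. Reporter mRNA by RT-PCR plus CE, analysed as gain or loss relative to DMSO.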

A short description of experiment [5]: ATG_M_06_CIS: Attagene CIS-FACTORIAL HepG2 Assay for M06 Transcription Factor (Internal Marker) (AID 2282950). Particulars: HepG2 Attagene CIS-FACTORIAL M06 internal marker reporter; actives raise or lower the signal. In outline: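 Read-out is fluorescence of labelled reporter cDNA fragments resolved by capillary electrophoresis after RT-PCR. Cells: HepG2 carrying transfected cis-promoter reporter units, treated 24 h. Gain or loss of signal fitted relative to DMSO.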

Experiment [6] addresses Hepatocyte nuclear factor 6 (Homo sapiens) (UniProt Q9UBC0). In words: ATG_HNF6_CIS: Attagene CIS-FACTORIAL HepG2 Assay for human Hepatocyte Nuclear Factor 6 (HNF6) (AID 2282952). The following applies: HepG2 Attagene cis-factorial HNF6 reporter transcription; actives raise or lower the signal. The procedure, abridged:
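Endogenous transcription factor activity in human HepG2 liver cells was captured through cis-regulated reporter constructs. After 24 h treatment, reporter mRNA was measured by RT-PCR with capillary electrophoresis, and activity was fitted in both directions relative to DMSO.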

Experiment [7] deals with Heat shock factor protein 1 (Homo sapiens) (UniProt Q00613). The experiment in a line: ATG_HSE_CIS: Attagene CIS-FACTORIAL HepG2 Assay for human Heat Shock Transcription Factor 1 (HSE) (AID 2282953). The following applies: HepG2 HSE cis-reporter, Attagene RNA transcription; actives raise or lower the signal. In outline:
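HepG2, transient MRTU transfection, cis-promoter reporters (endogenous TF activity). 24 h compound. RNA → oligo(dT) RT → PCR → 6-FAM primer extension → HpaI cut → CE. Bidirectional fit vs DMSO.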

A short description of experiment [8]: ATG_MRE_CIS: Attagene CIS-FACTORIAL HepG2 Assay for human Metal Responsive Element (MRE) (AID 2282954). The following applies: HepG2 MRE cis-reporter transcription, Attagene multiplex; actives raise or lower the signal. The procedure, abridged: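 Endogenous MRE-dependent transcription read as reporter mRNA in transiently transfected human HepG2 cells at 24 h. RNA reverse-transcribed, PCR-amplified, labelled and resolved by capillary electrophoresis; gain or loss relative to DMSO.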

The nature of experiment [9]: ATG_PBREM_CIS: Attagene CIS-FACTORIAL HepG2 Assay for human Phenobarbital-responsive Enhancer Module (PBREM) (AID 2282955). Particulars: HepG2 PBREM cis-reporter, Attagene multiplexed transcription; actives raise or lower the signal. In outline:
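HepG2 cells transiently transfected with multiple cis-regulated reporter units measure endogenous transcription factor activity; 24 h compound exposure. Reporter mRNA quantified by RT-PCR, fluorescent labelling, HpaI digestion and capillary electrophoresis; bidirectional fit versus DMSO.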

The target of experiment [10] is Paired box protein Pax-6 (Homo sapiens) (UniProt P26367). The experiment in a line: ATG_Pax6_CIS: Attagene CIS-FACTORIAL HepG2 Assay for human Paired Box 6 (PAX6) (AID 2282956). Particulars: HepG2 CIS-FACTORIAL PAX6 reporter transcription, RNA readout; actives raise or lower the signal. The procedure, abridged: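 Read-out is reporter transcript level, measured by RT-PCR with fluorescent primer extension and capillary electrophoresis after 24 h dosing of transfected HepG2 cells. Activity in either direction fitted relative to DMSO control.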

A short description of experiment [11]: ATG_PXRE_CIS: Attagene CIS-FACTORIAL HepG2 Assay for human Pregnane X Receptor Element (PXRE) (AID 2282957). Particulars: HepG2 Attagene CIS-FACTORIAL PXRE reporter, mRNA; actives raise or lower the signal. In outline: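 Endogenous transcription factor activity in HepG2 was gauged through induction of reporter mRNA driven by a cis-regulating promoter element, sampled 24 h post-treatment. Activity was fitted in both directions against DMSO negative control.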

The nature of experiment [12]: ATG_PPRE_CIS: Attagene CIS-FACTORIAL HepG2 Assay for human Peroxisome Proliferator-activated Response Element (PPRE) (AID 2282958). The following applies: HepG2 PPRE cis-element reporter, Attagene transcription factor profiling; actives raise or lower the signal. In outline:
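HepG2 cells are transiently transfected with multiplexed cis-promoter reporter units to report endogenous PPAR activity. After 24 h dosing, reporter mRNA is read by RT-PCR and capillary electrophoresis. Fitting is bidirectional against DMSO.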

Experiment [13] in a line: ATG_RORE_CIS: Attagene CIS-FACTORIAL HepG2 Assay for human RAR-related Orphan Receptor Element (RORE) (AID 2282959). Particulars: HepG2 Attagene cis-factorial RORE reporter, mRNA; actives raise or lower the signal. The procedure, abridged:
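HepG2 cells carrying transiently transfected cis-regulated reporter units; RORE-driven reporter mRNA quantified 24 h post-dosing by RT-PCR, 6-FAM primer extension, HpaI digestion and capillary electrophoresis. Bidirectional fit versus DMSO.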

Experiment [14] is described as follows: ATG_Sox_CIS: Attagene CIS-FACTORIAL HepG2 Assay for human SRY-box transcription factor (SOX) (AID 2282960). The following applies: HepG2 Attagene cis-factorial SOX reporter, mRNA; actives raise or lower the signal. In outline: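 HepG2 cells transiently transfected with multiple cis-regulated reporter units, then dosed for 24 h. Reporter mRNA quantified by RT-PCR, fluorescent labelling, HpaI digestion and capillary electrophoresis; bidirectional fit versus DMSO.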

The target in experiment [15] is Transcription factor Sp1 (Homo sapiens) (UniProt P08047). In words: ATG_Sp1_CIS: Attagene CIS-FACTORIAL HepG2 Assay for human Specificity Protein 1 (Sp1) (AID 2282961). The following applies: HepG2 Sp1 cis-reporter transcription, actives raise or lower the signal. In outline: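 HepG2 cells transiently transfected with multiplexed cis-regulated reporter constructs, chemical exposure 24 h. Reporter mRNA quantified by RT-PCR with capillary electrophoresis; bidirectional fit relative to DMSO.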

Experiment [16] in a line: ATG_SREBP_CIS: Attagene CIS-FACTORIAL HepG2 Assay for human Sterol Regulatory Element Binding (SREBP) (AID 2282962). Particulars: HepG2 Attagene cis-factorial SREBP reporter, mRNA; actives raise or lower the signal. In outline:
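Endogenous SREBP activity read as cis-element-driven reporter transcript in transiently transfected HepG2, 24 h post-dosing; quantified via RT-PCR plus capillary electrophoresis of fluorescent fragments. Gain or loss of signal fitted relative to DMSO baseline.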

Experiment [17] addresses Signal transducer and activator of transcription 3 (Homo sapiens) (UniProt P40763). In words: ATG_STAT3_CIS: Attagene CIS-FACTORIAL HepG2 Assay for human Signal Transducer and Activator of Transcription 3 (STAT3) (AID 2282963). Particulars: HepG2, Attagene cis-factorial STAT3 reporter transcription; actives raise or lower the signal. The procedure, abridged:
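Readout is reporter transcript quantified by RT-PCR and capillary electrophoresis, with 6-FAM primer extension and HpaI digestion. Total RNA is taken 24 h after dosing transiently transfected HepG2 carrying cis-regulated reporter units. Bidirectional fit against DMSO.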

Experiment [18] is described as follows: ATG_TA_CIS: Attagene CIS-FACTORIAL HepG2 Assay for human TA Basal Promoter (AID 2282964). The following applies: HepG2 Attagene CIS-factorial TA basal promoter reporter; actives raise or lower the signal. In outline:
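Read-out: fluorescent reporter-transcript fragments resolved by capillary electrophoresis after RT-PCR and HpaI digestion. Source: HepG2 cells carrying transiently transfected multi-reporter cis constructs, treated 24 h. Endpoint fitted bidirectionally relative to DMSO.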

For experiment [19], the target named is Hypoxia-inducible factor 1-alpha (Homo sapiens) (UniProt Q16665). The experiment in a line: ATG_HIF1a_CIS: Attagene CIS-FACTORIAL HepG2 Assay for human Hypoxia Inducible Factor 1 (HIF1A) (AID 2282951). The following applies: HepG2 Attagene cis-factorial HIF1a reporter transcription; actives raise or lower the signal. In outline: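 HepG2 cells transiently transfected with multiple cis-regulated reporter transcription units measure endogenous transcription factor activity. After 24 h exposure, reporter mRNA is quantified by RT-PCR with 6-FAM labelling, HpaI digestion and capillary electrophoresis. Bidirectional fitting against DMSO.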
Sequence of Hypoxia-inducible factor 1-alpha (Homo sapiens) (Q16665 whole entry, looked up): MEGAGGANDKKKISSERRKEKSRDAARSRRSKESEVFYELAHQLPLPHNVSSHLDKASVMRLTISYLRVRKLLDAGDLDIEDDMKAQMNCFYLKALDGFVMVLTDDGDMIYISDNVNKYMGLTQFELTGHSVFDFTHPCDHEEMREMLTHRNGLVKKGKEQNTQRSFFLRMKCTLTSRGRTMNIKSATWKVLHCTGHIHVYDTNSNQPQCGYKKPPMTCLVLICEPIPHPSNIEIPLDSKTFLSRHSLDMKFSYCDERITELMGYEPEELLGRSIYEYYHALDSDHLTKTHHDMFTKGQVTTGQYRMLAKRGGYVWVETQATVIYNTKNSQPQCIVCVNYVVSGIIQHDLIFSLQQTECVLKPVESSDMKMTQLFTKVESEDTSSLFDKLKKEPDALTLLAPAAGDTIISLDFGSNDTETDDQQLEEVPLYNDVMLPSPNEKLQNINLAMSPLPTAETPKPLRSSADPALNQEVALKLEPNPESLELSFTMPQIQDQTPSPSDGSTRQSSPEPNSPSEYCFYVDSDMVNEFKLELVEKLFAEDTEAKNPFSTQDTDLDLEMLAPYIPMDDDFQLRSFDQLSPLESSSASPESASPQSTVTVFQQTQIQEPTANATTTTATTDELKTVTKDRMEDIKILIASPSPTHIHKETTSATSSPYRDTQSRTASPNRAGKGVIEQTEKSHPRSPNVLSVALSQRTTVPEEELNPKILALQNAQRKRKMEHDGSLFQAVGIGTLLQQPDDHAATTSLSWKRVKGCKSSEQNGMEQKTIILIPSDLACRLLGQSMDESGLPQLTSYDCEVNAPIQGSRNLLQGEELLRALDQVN

Sequence of Transcription factor Sp1 (Homo sapiens) (P08047 whole entry, looked up): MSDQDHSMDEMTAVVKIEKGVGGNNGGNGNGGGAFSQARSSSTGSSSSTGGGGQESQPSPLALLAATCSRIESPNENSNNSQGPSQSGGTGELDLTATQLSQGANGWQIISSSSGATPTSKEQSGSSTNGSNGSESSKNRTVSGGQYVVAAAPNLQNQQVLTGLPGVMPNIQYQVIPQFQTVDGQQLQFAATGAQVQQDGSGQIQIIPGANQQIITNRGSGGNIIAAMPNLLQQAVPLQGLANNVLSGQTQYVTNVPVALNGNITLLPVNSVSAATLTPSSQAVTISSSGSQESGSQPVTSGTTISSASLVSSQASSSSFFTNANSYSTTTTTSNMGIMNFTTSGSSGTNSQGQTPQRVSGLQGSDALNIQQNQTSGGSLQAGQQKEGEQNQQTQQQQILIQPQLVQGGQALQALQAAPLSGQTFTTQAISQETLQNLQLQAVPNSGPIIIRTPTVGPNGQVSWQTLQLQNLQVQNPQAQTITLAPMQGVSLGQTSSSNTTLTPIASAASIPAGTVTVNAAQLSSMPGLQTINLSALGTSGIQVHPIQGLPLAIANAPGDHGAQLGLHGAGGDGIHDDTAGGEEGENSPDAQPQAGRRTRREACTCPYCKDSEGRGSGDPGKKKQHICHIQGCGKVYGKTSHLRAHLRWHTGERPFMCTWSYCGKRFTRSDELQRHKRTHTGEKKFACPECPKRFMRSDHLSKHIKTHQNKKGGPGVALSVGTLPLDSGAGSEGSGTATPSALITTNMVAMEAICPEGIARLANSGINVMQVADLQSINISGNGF
Sequence of Paired box protein Pax-6 (Homo sapiens) (P26367 whole entry, looked up): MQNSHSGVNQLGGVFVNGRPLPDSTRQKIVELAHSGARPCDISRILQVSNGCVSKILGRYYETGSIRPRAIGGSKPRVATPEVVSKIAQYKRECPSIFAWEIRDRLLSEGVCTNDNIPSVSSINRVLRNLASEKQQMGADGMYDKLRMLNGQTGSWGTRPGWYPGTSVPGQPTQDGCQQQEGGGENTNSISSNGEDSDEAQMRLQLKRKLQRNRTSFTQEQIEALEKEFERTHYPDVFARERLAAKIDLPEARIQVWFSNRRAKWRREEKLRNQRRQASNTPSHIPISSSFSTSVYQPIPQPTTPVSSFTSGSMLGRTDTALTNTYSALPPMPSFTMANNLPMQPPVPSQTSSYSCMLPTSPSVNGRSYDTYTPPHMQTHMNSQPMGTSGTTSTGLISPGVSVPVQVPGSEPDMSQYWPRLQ
Sequence of Hepatocyte nuclear factor 6 (Homo sapiens) (Q9UBC0 whole entry, looked up): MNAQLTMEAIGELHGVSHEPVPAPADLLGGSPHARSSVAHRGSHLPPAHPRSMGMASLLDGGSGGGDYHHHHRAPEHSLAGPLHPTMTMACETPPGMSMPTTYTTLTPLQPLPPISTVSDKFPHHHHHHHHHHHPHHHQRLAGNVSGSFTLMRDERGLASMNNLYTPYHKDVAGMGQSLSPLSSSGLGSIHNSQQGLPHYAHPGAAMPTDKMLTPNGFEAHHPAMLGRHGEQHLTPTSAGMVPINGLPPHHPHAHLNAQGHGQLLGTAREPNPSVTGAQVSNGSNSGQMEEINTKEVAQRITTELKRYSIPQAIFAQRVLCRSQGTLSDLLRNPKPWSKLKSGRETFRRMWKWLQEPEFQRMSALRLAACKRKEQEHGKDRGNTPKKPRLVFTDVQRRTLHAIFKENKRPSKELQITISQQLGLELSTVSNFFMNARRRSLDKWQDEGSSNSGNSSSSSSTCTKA
Sequence of Bile acid receptor (Homo sapiens) (Q96RI1 whole entry, looked up): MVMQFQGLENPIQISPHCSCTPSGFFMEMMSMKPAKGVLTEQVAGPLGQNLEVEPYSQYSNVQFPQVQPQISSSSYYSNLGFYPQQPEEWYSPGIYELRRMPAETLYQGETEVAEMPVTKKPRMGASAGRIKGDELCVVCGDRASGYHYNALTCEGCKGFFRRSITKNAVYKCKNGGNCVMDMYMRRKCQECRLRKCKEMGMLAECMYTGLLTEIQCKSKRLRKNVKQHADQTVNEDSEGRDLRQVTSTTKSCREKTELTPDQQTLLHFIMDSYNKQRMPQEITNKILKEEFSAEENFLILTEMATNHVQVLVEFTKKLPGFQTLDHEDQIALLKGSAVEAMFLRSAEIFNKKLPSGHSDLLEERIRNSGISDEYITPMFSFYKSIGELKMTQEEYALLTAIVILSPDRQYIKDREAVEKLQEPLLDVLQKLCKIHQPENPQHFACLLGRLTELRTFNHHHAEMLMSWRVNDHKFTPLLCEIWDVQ
Sequence of Heat shock factor protein 1 (Homo sapiens) (Q00613 whole entry, looked up): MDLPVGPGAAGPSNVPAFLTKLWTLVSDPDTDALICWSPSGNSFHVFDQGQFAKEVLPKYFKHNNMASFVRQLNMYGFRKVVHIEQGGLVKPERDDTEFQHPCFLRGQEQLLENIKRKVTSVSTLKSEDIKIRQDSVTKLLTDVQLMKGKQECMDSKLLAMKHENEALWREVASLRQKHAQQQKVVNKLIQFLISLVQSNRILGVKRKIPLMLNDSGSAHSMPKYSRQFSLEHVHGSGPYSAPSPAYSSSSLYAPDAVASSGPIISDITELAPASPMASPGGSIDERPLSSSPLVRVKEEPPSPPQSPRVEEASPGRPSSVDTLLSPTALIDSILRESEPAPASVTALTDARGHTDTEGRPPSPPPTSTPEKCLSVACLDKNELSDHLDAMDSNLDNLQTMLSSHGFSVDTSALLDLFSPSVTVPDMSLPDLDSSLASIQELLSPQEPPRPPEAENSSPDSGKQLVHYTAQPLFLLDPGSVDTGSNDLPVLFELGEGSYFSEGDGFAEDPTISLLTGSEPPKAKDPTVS
Sequence of Signal transducer and activator of transcription 3 (Homo sapiens) (P40763 whole entry, looked up): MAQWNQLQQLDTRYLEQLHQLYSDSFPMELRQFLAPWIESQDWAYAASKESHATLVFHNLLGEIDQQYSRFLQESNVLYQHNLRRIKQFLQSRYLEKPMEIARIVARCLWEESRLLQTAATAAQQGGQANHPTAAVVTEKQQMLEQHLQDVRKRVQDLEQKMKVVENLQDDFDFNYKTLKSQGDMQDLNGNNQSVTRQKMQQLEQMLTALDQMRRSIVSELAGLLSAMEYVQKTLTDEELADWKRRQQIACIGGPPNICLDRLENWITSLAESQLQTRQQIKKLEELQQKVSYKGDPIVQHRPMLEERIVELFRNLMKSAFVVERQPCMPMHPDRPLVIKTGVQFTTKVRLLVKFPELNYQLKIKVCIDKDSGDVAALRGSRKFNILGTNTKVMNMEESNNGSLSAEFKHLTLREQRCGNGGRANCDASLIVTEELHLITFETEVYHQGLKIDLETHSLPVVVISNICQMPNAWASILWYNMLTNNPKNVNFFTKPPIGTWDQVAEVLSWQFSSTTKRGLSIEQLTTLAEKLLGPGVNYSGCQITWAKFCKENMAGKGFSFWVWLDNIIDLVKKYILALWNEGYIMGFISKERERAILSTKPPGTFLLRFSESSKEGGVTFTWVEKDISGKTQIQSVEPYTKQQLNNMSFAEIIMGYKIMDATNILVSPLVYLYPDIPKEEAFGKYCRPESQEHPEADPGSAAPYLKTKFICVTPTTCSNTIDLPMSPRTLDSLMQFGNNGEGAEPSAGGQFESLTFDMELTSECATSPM

Turning to `CNS(=O)(=O)C(F)(F)C(F)(F)C(F)(F)C(F)(F)C(F)(F)C(F)(F)C(F)(F)C(F)(F)F`, the call in [1], in [2], in experiment [3], in experiment [4], in experiment [5] and in [6] was inactive. Moreover, the result in [7], in experiment [8], in [9], in experiment [10], in [12] and in experiment [13] was inactive. In addition, the compound was classed as inactive in experiment [14], in [15], in experiment [16], in experiment [17] and in experiment [18]. Also, the AC50 in experiment [11] was 10.4 µM (active).
As to `CCc1cccc(C)c1N(C(=O)C(=O)O)C(C)COC` (stereo unspecified), the compound was called inactive in experiment [1], in experiment [2], in [3], in experiment [4], in experiment [5] and in experiment [19]. The compound was called inactive in experiment [6], in [7], in experiment [8], in [11], in experiment [12] and in experiment [13]. Besides, the outcome in [14], in experiment [15], in experiment [16] and in [17] was inactive.
For `OCCC(O)CO` (stereo unspecified), the call in [1], in experiment [2], in experiment [3], in experiment [4], in experiment [5] and in experiment [19] was inactive. For the same compound, the result in [6], in experiment [7], in [8], in [9], in [10] and in experiment [11] was inactive. Further, the outcome in experiment [12], in [13], in experiment [14], in experiment [15], in [16] and in [17] was inactive. In addition, in experiment [18], the result was inactive.
Take `Oc1ccc(C2(c3ccc(O)c(C4CCCCC4)c3)CCCCC2)cc1C1CCCCC1`: the compound was classed as inactive in experiment [1], in [2], in experiment [4], in [5], in [6] and in [12]. Also, the outcome in [13], in experiment [15] and in [18] was inactive. Besides, the AC50 in experiment [3] was 55.9 µM (active); in experiment [7] it was 8.18 µM (active); in experiment [8], 11.1 µM (active); in experiment [9] it was 8.53 µM (active); in [10], 14.4 µM (active); in [11] it was 0.175 µM (active). Besides, the AC50 is 7.42 µM (active) in experiment [14], 27 µM (active) in experiment [16] and 62.4 µM (active) in experiment [17].
